One test has as its target FANCL. The test is described as follows: pooled miR-30 sensor sort-seq; sequence = guide strand. As to conditions: shRNA.
TAAGGTGGAAGTCTCTTCCCTG returned a sensor-assay potency score (higher = more potent) of 0.0592.

TTCTGCAGGATACTTTGCCTTC yielded a sensor-assay potency score (higher = more potent) of -0.558. Still for that read-out and setting: under TAATCTTGCATTCTTCAGTTGT stands 0.333; under TTAGTGATTCTATTGCTGCCAA, 0.323; under TAGATCAGGAGAGTGCTGCATT, -0.0519.

Take TTATGGAAACATTATTACCTAA: the sensor-assay potency score (higher = more potent) was -1.18. Same read-out and setting: under TACAATATGGACATTCACCAAA stands -0.784; under TTACCTAATGCAATTCTGCGTG, -0.355. Same read-out and setting: under TTAGTGAAGAGACAAACGCAGA stands -1.17. TTCTCTGTTGTACTATTCGATG showed a sensor-assay potency score (higher = more potent) of -1.72.

With TAATAATCTTGCATTCTTCAGT, the sensor-assay potency score (higher = more potent) is -0.383. On the same count and under the same terms, under TAAAACTCTGTCTACTAGTTAG stands -1.39.

The next test concerns the target FASN. The test is described as above. As to conditions: shRNA.
In turn, TACTTTCCCGTCGCATACCTGG came in with a sensor-assay potency score (higher = more potent) of -1.06. In the case of TCCACGAACTCAAACACCGGGG, the sensor-assay potency score (higher = more potent) was -1.02. Still for that read-out and setting: under TTCAGGAAGATAGCCATGCCGA stands -1.28; under TTGATGATCAGGTCCACGGCGG, 0.0156; under TTCCTCGGAGTGAATCTGGGTT, 0.14. The same measure, in the same setting: under TAGTAGACCGTGCAGAGCTGGG stands -0.853; under TTGAGCTCCTGCAGCAGTGGGG, -0.482; under TAGGTGGGGATGCTGAGCCGGG, -1.21.

TAGCCCACGAGTGTCTCGGGGT gave a sensor-assay potency score (higher = more potent) of -0.532.
Also: reference of the scale not given here.
